Results filed as inconclusive are left out. A call without a number means that no potency is given here. Activity calls are given as the source filed them. Calls follow the shape of the dose curve; as a rule, active = well fitted inhibition curve with a large enough effect; inconclusive = small, poorly fitted or top-dose-only effect; inactive = flat fitted curve, though single readings scatter.

For 6 compounds, Potency results are on record in PubChem BioAssay (NCATS).
Potency is read from the fitted curve at half-maximal effect.

One test has as its system PC26. As to the kind of experiment: qHTS profiling for inhibitors of Plasmodium falciparum proliferation (AID 504749). Also: nearly all actives have a fitted effect of over 60% in size. To be noted: P. falciparum in erythrocytes, SYBR Green DNA, 72 h; series mostly up to 28.7 µM. In short, it runs like this: (§1)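 P. falciparum-infected erythrocytes (0.3% parasitemia, 2.5% hematocrit final) were exposed to compounds for 72 h at 37 C in 5% CO2, then lysed with SYBR Green buffer overnight at room temperature; parasite DNA fluorescence was normalized to artemisinin and DMSO controls.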
(In general: In qHTS, concentration-response curves come from the screen itself.)
In the case of `CC(C)NC[C@H](O)COc1ccc(CC(N)=O)cc1`, the Potency result was “inactive”.
For the compound `CC(O)C(O)[C@H]1CNc2nc(N)[nH]c(=O)c2N1` (stereo not given in full), the Potency result was “inactive”.
For `c1ccc(C2CN3CCSC3=N2)cc1` (stereo not given), the Potency is 15.1 µM (active).
Turning to `CCCCCCCCCCCCCCC[C@H](O)[C@H](N)CO`, the Potency entry was “inactive”.

A further test relates to PC49. The description is as above. As to conditions: P. falciparum in erythrocytes, SYBR Green DNA, 72 h; series mostly up to 28.7 µM. Put shortly:
as §1
Take `CC(C)NC[C@H](O)COc1ccc(CC(N)=O)cc1`: the Potency result was “inactive”.
In the case of `CC(O)C(O)[C@H]1CNc2nc(N)[nH]c(=O)c2N1` (stereo not given in full), the Potency entry is “inactive”.
In the case of `CN1C2CCC1CC(OC(c1ccccc1)c1ccccc1)C2` (stereo not given), the Potency is 2 µM (active).
In the case of `CCCCCCCCCCCCCCCCCCOC[C@H](COP(=O)([O-])OCC[N+](C)(C)C)OC`, the Potency result was “inactive”.
With `CCCCCCCCCCCCCCC[C@H](O)[C@H](N)CO`, the Potency entry was “inactive”.

For a further test, the system named is SC27B. The test is described as above. To be noted: P. falciparum in erythrocytes, SYBR Green DNA, 72 h; series mostly up to 28.7 µM. Put shortly:
as §1
As for `CC(C)NC[C@H](O)COc1ccc(CC(N)=O)cc1`, the Potency result was “inactive”.
In the case of `CC(O)C(O)[C@H]1CNc2nc(N)[nH]c(=O)c2N1` (stereo not given in full), the Potency entry was “inactive”.
On the same count and under the same terms, the same measure for `CN1C2CCC1CC(OC(c1ccccc1)c1ccccc1)C2` (stereo not given): “inactive”; for `CCCCCCCCCCCCCCCCCCOC[C@H](COP(=O)([O-])OCC[N+](C)(C)C)OC`: “inactive”.
Consider `c1ccc(C2CN3CCSC3=N2)cc1` (stereo not given), for which the Potency was 10 µM (active).
Still for that read-out and setting: the same measure for `CCCCCCCCCCCCCCC[C@H](O)[C@H](N)CO`: “inactive”.
